Hits are enriched below; roughly 13% of the tested compounds scored in any of these assays.
USP17 inh: inhibitors of human USP17 deubiquitinase; 6.5% of 47,000 active; A8MUK1; AID 1645855; purified USP17, Ub-rhodamine cleavage fluorescence, 3 h; inhibition, % at 50 µM
USP10 inh: inhibitors of human USP10 deubiquitinase; purified USP10, Ub-rhodamine fluorescence, 60 min; inhibition, % at 20 µM; 1.1% of 47,000 active
USP28 inh: human USP28 deubiquitinase inhibition | Q96RU2 | purified USP28, Ub-rhodamine cleavage fluorescence, 30 min | inhibition, % at 25 µM | 3% of 47,000 active | AID 1645857
USP8 inh: human USP8 deubiquitinase inhibition. AID 1645853. purified USP8, Ub-rhodamine cleavage fluorescence, 30 min. inhibition, % at 20 µM. P40818. 4.2% of 47,000 active
USP30 inh: human USP30 deubiquitinase inhibition; Q70CQ3; purified USP30, Ub-rhodamine cleavage fluorescence; inhibition, % at 25 µM; 5.3% of 47,000 active; AID 1645860
Hits are given with their value; - = inactive; . = no result given. Cut-off read from the data, not from the text of the source: active = inhibition above about 30%; inactive = the rest.

SMILES	USP17 inh	USP10 inh	USP28 inh	USP8 inh	USP30 inh
CC1CC(C)CN(C(=O)CCc2nnc3ccc(N4CCCC4)nn23)C1 (stereo not drawn)	-	-	-	-	31
O=C(Nc1cccc(-c2nc3cnccc3o2)c1)c1cccc(F)c1	76	-	.	-	.
CCc1ccc2ncc(S(=O)(=O)c3ccccc3)c(N3CCCC3)c2c1	-	-	-	36	-
Cc1cccc(NC(=O)CC2C(=O)N(Cc3cccnc3)c3nc4ccccc4n32)c1 (stereo not drawn)	-	-	-	-	-
COC(=O)c1ccc(CSc2nc(-c3ccc(OC)cc3)nc3c2c(=O)n(C)c(=O)n3C)o1	-	-	-	-	-
COc1cccc(-n2ccn3cc(-c4ccc5c(c4)OCO5)nc3c2=O)c1	.	-	-	-	-
Cc1sc(NC(=O)CNc2ccccc2)nc1-c1ccc2c(c1)CCN2C(=O)C(C)C	51	-	-	-	-
CCOC(=O)c1ccc(NC(=O)Cn2cnc3c(nnn3-c3cccc(Cl)c3)c2=O)cc1	33	-	-	-	-
CC(NC(=O)C1=CCN(Cc2ccccc2)CC1)c1ccccc1 (stereo not drawn)	-	-	-	-	-
Cc1ccccc1N1CC(c2nnc(NC(=O)Cc3c(F)cccc3Cl)s2)CC1=O (stereo not drawn)	.	-	-	-	-
CC(=O)N1CCc2cc(S(=O)(=O)NC(Cc3ccccc3)C(=O)NCc3ccc4c(c3)OCO4)ccc21 (stereo not drawn)	56	-	52	-	54
O=C(Nc1cccc2cnccc12)N1CCCCCC1	34	-	-	-	-
CN(C)c1cc(-n2cnc(C(=O)NCc3ccc(Cl)cc3)c2)ncn1	-	-	-	-	-
Fc1ccc2[nH]c3c(N4CCCC4)ncnc3c2c1	-	-	-	-	-
O=C(N[C@H]1C[C@H]2CN(Cc3ccccc3)Cc3ccccc3CN2C1)C1CCOCC1	-	-	-	-	-
O=c1c(NCCN2CCCC2)nc2ccncc2n1Cc1ccccc1	66.1	-	.	-	.
O=c1c2cc(-c3ccccc3)nn2ccn1Cc1noc(CN2CCCCC2)n1	-	-	-	-	-
CCCCC[C@H](O)/C=C/C=C/CCCCCCCC(=O)O	-	-	-	-	-
O=C(NCc1ccc(Cl)cc1)Nc1cccc2ccccc12	67.9	-	-	95.2	34.6
CCn1c(SCC(=O)N2CCc3ccccc32)nnc1-c1ccc2c(c1)OCCO2	58	-	-	-	74
Cc1c(C(=O)NC2CC2)nnn1-c1cccc2c1CCN(C)C2	.	-	-	-	-
Fc1ccc(Cc2nnc(-c3cnc4onc(C5CCCC5)c4c3)o2)cc1	-	-	-	-	-
O=C(Nc1cc(F)ccc1F)c1cc(-c2cccnc2)n[nH]1	57	-	.	-	.
COCCn1c(SC)nc2ccccc2c1=O	-	-	-	-	-
O=C(Oc1coc(CSc2ncccn2)cc1=O)c1ccccc1Cl	-	-	-	-	-
SMILES	USP17 inh	USP10 inh	USP28 inh	USP8 inh	USP30 inh
O=C(Nc1cccc(CO)c1)c1ccc(COc2ccc(Cl)cc2)cc1	-	-	-	-	-
COc1ccc(-n2cc(C(=O)NC(C)c3ccc4c(c3)OCCO4)c3ccccc3c2=O)cc1 (stereo not drawn)	-	-	-	-	36
COc1ccc(-c2nc3cnccc3o2)cc1NC(=O)c1cccc(F)c1	49	-	-	-	-
O=S(=O)(Nc1ccccc1Oc1ccccc1)c1ccccc1C(F)(F)F	-	-	-	-	31
Fc1ccc(CNc2nn3c(-c4cccnc4)cnc3s2)cc1	-	-	-	-	-
O=C(COC(=O)c1ccc2[nH]c3c(c2c1)CCCC3)Nc1ccccc1Cl	-	-	-	-	-
Cc1ccc(C(=O)N2CCc3c(c(-c4nc(-c5ccccc5)no4)nn3C)C2)cc1C	-	-	-	-	-
O=C(c1ccc2nc(-n3cccc3)sc2c1)N1CCN(CCO)CC1	-	-	-	-	-
COc1ccc(-c2c3c4n(c(-c5ccccc5)cn4c2C(=O)NC2CCCCC2)CCCC3)cc1	-	-	-	-	-
O=c1ccc(-c2nc(-c3cnccn3)no2)cn1Cc1noc(-c2ccccc2)n1	-	-	-	-	-
c1cncc(-c2nnc(-c3cc4ccccc4o3)o2)c1	-	-	-	-	-
O=C(c1ccccn1)N1CCC2(CC1)Nc1cccnc1NC2=NCc1ccccc1	-	-	-	-	-
CCCn1cc(CN2CCC(C(=O)Nc3ccc(-c4cccc(C)c4)cc3)CC2)c(C)n1	-	-	-	-	-
COc1cccc(-c2nc(Cn3cccc(-c4nc(C)no4)c3=O)no2)c1	-	-	-	-	-
O=C(/C=C/c1ccco1)c1cccc([N+](=O)[O-])c1	83	32	46	50	-
CCc1ccc(Nc2cc(C(=O)NCCCOC(C)C)c3ccccc3n2)cc1	69.4	-	-	-	-
Cc1nc2ccc(NC(=O)CSc3nnc(-c4cc5ccccc5o4)n3C)cc2[nH]1	.	-	-	-	-
O=C(Cn1c(=O)n(Cc2ccc(C(=O)NCc3ccco3)cc2)c(=O)c2ccccc21)Nc1ccc2c(c1)OCCO2	81	41	58	74	48
CCN1C[C@@H]2C[C@]2(c2ccccc2OC)C(=O)c2ncccc21	65	-	-	94	-
COc1ccc(-c2noc(-c3ccc(N4CCC5(CC4)OCCO5)nn3)n2)cc1	44.6	-	-	-	-
CCOc1cc2c(cc1OCC)C(c1c(OC)ccc3ccccc13)NCC2 (stereo not drawn)	-	-	-	-	38
CCn1c(SCC(=O)N2CCc3ccccc32)nnc1-c1ccc(C)c(Cl)c1	33	-	-	-	-
CCn1c(=O)c2ccccc2n(Cc2nc(-c3ccc(OC)cc3)no2)c1=O	36	-	-	-	-
O=C(COc1ccc(Cl)cc1)NCC(c1cccnc1)S(=O)(=O)c1ccccc1 (stereo not drawn)	-	-	-	-	-
COc1ccccc1NS(=O)(=O)c1cccc(C(=O)N2CCCCCC2)c1	-	-	-	-	36
SMILES	USP17 inh	USP10 inh	USP28 inh	USP8 inh	USP30 inh
COc1ccc(COCC(O)CN2CCN(c3cccc(C(F)(F)F)c3)CC2)cc1OC (stereo not drawn)	-	-	-	-	-
Cc1cccc(NC(=O)Nc2ccccc2SCc2cc(=O)n3ccccc3n2)c1	.	-	-	-	-
Cc1ccc(C(=O)NCCC(c2ccccc2)c2ccccc2)o1	-	-	31	-	-
O=C(CCCCn1c(=O)c2ccccc2n(CC(=O)Nc2ccc3c(c2)OCCO3)c1=O)NCc1ccco1	-	43	-	-	-
Cc1ccc(CS(=O)(=O)c2cn(CC(=O)NCc3ccccc3)c3ccccc23)cc1	-	-	-	-	-
O=C1CN(C(=O)COc2cccc3ccccc23)c2ccccc2N1	41	-	-	84	-

Assay outcomes from PubChem.
